The record followed here is ChEMBL document CHEMBL3988442, “University of Dundee, Small-Polar-MMV Screening Library” (2021).

Hit rate of the full screen: of about 48,000 compounds, about 13,000 (27%) showed an effect of 50% or more. This is one part of the list.

In the assay the test system is Wolbachia pipientis. As to the kind of experiment: Anti-Wolbachia Cell-Based Screen. The assay is classed as functional. Also noted: scale not given: in the data most compounds retested in dose-response had high values. Particulars: 5 µM.
Regarding `CCn1c(N)nc2cc(C(=O)NCCc3ccccc3C)cnc21`, the “Percent Effect” value is given as -8.06%.
Turning to `CC(C)N(C)CC(=O)N1CCCC(c2ccc(C(=O)O)cc2)C1` (centres undefined), the “Percent Effect” value stood at -10.1%.
With `COCCn1cncc1CN1CCCC(C(=O)Cc2ccccc2)C1` (centres undefined), the “Percent Effect” value is on record as -2.141%.
The value for `CCc1cc(C(=O)NCC2CCN(Cc3ccncc3)CC2)on1` was 4.058%.
In the case of `CC(C)Cc1cc(CC2(NCc3ccco3)COC2)no1`, the “Percent Effect” value is listed as -14.13%.
The same measure for `CCc1n[nH]c(C2CN(C(=O)c3cnns3)CCO2)n1` (centres undefined): -10.08%; for `CC(C)(C)SCC(=O)NC(C)(C(N)=O)c1cccc(Cl)c1` (centres undefined): 113.7%.
The value for `CCC1CN(C)c2ccccc2CN1C(=O)c1c[nH]c(=O)cc1C` (centres undefined) was 123.4%.
The value for `O=C(O)C(F)(F)F.O=C(O)C(F)(F)F.O=C(c1ccnnc1)N1CCN(Cc2cccnc2)c2ncccc2C1` was 97.06%; that for `O=C(O)C(F)(F)F.O=C(O)C(F)(F)F.O[C@H]1CCN(CC2CC2)[C@H]1Cc1ccncc1` was 1.351%; that for `CN(C)C(=O)CCC1CCCN(Cc2ccc(-c3cccnc3)cc2)C1` (centres undefined) was -4.388%.
For `COC(=O)c1sc(C(F)(F)F)cc1OC`, the “Percent Effect” value came out at 102.8%.
The value for `C[C@@H]1CN(Cc2cccnc2)C[C@]12CCN(CCN1CCCC1)C2=O.O=C(O)C(F)(F)F.O=C(O)C(F)(F)F.O=C(O)C(F)(F)F` was 95.13%.
The value for `Cc1csc2ncc(-c3ccnc(N4CCCN(C)CC4)n3)c(=O)n12` was 84.49%; that for `COC(=O)N1CCCC(C(=O)Nc2nc(C)c(SC)s2)C1` (centres undefined) was -4.415%; that for `CC(C)(C)c1ccn(C2(C(=O)O)CCN(c3ccncc3F)CC2)n1` was 0.05232%.
As to `CN1CC(c2ccccc2)CC2(CCN(Cc3ncc[nH]3)CC2)C1` (centres undefined), the “Percent Effect” value is listed as -21.2%.
The value for `Cc1nc(O)c2nnn(C[C@H]3CCCN3C(=O)c3ccccc3F)c2n1` was 81.62%.
The same measure for `Cc1[nH]ncc1C(=O)N1CCN(CC(O)C(C)(C)C)CC1` (centres undefined): 6.282%.
The value for `Cn1cc(C(=O)N2CCN(c3ccc(F)cc3)CC2)ccc1=O` was 27.16%.
`CC[C@@]1(O)CCN(C(=O)c2ccc(SC)cc2)C[C@H]1O`: the “Percent Effect” value is listed as -2.102%.
The value for `Cc1cc(CN2CC[C@@H]3[C@@H](CCC(=O)N3CCc3c[nH]cn3)C2)oc1C` was -14.05%; that for `O=S(=O)(Nc1ccc(Oc2ccc3c(c2)OCO3)cc1)N1CCCCC1` was 108.9%; that for `CCCN1CCN(Cc2cc(Cl)cc(Cl)c2)[C@H]2CS(=O)(=O)C[C@H]21` was 3.846%.
The value for `COc1cc2cc3c(nc2cc1OC)OCCN(Cc1ccco1)C3` was 100%; that for `CCN(Cc1ccccc1C)S(C)(=O)=O` was -4.247%.
The same measure for `CCn1c(C2CCCN(Cc3cccc4cnccc34)C2)nn(C)c1=O` (centres undefined): 3.036%; for `CCC(=O)NC1CCCN(Cc2ccc(NC(C)=O)cc2)C1` (centres undefined): 21.19%; for `CCN1Cc2ccccc2CC2(CCN(C)CC2)C1=O`: 106.4%.
Consider `COc1cccc(C(O)CN2CCN(C(=O)c3ccsc3)CC2)c1` (centres undefined), for which the “Percent Effect” value amounted to 4.323%.
The value for `O=C(NC[C@]12COC[C@H]1CN(Cc1nccs1)C2)N1CCCC1.O=C(O)C(F)(F)F` was 28.78%; that for `CC(=O)N[C@@H](CC(C)C)C(=O)N1CCC(n2cc(C(C)(C)N)nn2)CC1` was 10.18%.
The same measure for `CC(Cn1cccn1)NC(=O)NCCN1CCc2ccccc2C1` (centres undefined): 1.571%; for `COCCCNC(=O)c1c(C)noc1C(C)C`: 99.64%.
The value for `Cc1ccccc1S(=O)(=O)N1CCCCC1c1ccn[nH]1` (centres undefined) was 0.4281%; that for `COC(=O)CCCC(=O)N1CCCCC1c1ccc(F)cc1` (centres undefined) was -3.374%.
As to `CCc1ccc(S(=O)(=O)N2Cc3c(CN(C)C)nn(C)c3C2)cc1.O=C(O)C(F)(F)F`, the “Percent Effect” value is 97.57%.
The same measure for `CN(C)CCCNC(=O)c1cc(Cl)ccc1Cl`: 87.97%; for `Cc1noc(C)c1CNC(=O)N1CCN(CC2CC2)CC1`: -3.03%.
The value for `Cc1cc(Cl)ccc1NCC(=O)Nc1cc(C(C)(C)C)no1` was -19.79%; that for `Cc1nc(N(C)CCN(C)C)c2cnn(C)c2n1` was -4.82%; that for `CC1CCc2n[nH]c(C(=O)NCCc3ccco3)c2C1` (centres undefined) was 14.64%.
The value for `O=S(=O)(NCC1(O)CCOc2ccccc21)c1cccs1` (centres undefined) was -3.854%.
Turning to `CCCn1ccnc1CN1C[C@@H](NC(C)=O)[C@H](c2ccc(OC)cc2)C1`, the “Percent Effect” value is -11.71%.
For the compound `CSc1ccccc1NC(=O)CCC(=O)N(C)C1CCN(C)CC1`, the “Percent Effect” value is 6.723%.
As to `CCCn1cnnc1CN(C)C(=O)CCC(=O)Nc1cc(C)ccc1F`, the “Percent Effect” value is -24.09%.
Consider `CC(C)N(Cc1c[nH]nc1-c1ccc2c(c1)OCO2)Cc1nccn1C`, for which the “Percent Effect” value is reported as -1.902%.
The value for `CCOC(=O)CC(C)NC(=O)c1cn(Cc2ccccc2F)nn1` (centres undefined) was -6.246%; that for `CN1CCC(O)(CCNC(=O)[C@@]23CNC[C@@H]2CN(C2CCCC2)C3)CC1` was -8.037%; that for `CCOCC1CN(CCOc2ccc(Cl)cc2)Cc2c1cnn2C.O=C(O)C(F)(F)F.O=C(O)C(F)(F)F` (centres undefined) was -5.642%.
The same measure for `Cn1c(C2CC2)nc2c1CCN(CCS(=O)(=O)c1ccccc1)C2`: -2.763%.
The value for `CCN(Cc1cccc(F)c1)S(=O)(=O)N1CCOCC1` was -36.14%.
Regarding `Cc1nc[nH]c1CN1CCC(C2CCN(CCc3ccccc3)C2)CC1` (centres undefined), the “Percent Effect” value is listed as -8.62%.
The same measure for `CCc1nnc2n1CCN(C(=O)c1cc3ccc(F)cc3nc1C)C2`: 4.903%; for `COCC(=O)N1CCC2(CC(C(=O)NCc3cccnc3)=NO2)C1` (centres undefined): -9.027%.
Consider `Cc1cnccc1NC(=O)CCc1ccsc1`, for which the “Percent Effect” value is -8.034%.
Consider `CC(C)(C)NC(=O)C1CSCN1S(=O)(=O)c1ccccc1F` (centres undefined), for which the “Percent Effect” value was -0.6778%.
The same measure for `O=C(Cn1ncc(N2CCNCC2)cc1=O)NCCc1ccc(F)cc1`: -10.43%; for `Cc1cc(CSc2ccccn2)on1`: -1.483%.
The value for `O=C(NCc1cccnc1N1CCCC(O)C1)c1ccc2[nH]nnc2c1` (centres undefined) was 86.94%; that for `O=S(=O)(N[C@H]1CC[C@H]1NC1Cc2ccccc2C1)c1cccnc1` was 1.504%.
Regarding `O=C(O)C(F)(F)F.O=C(O)C(F)(F)F.O=C(O)C(F)(F)F.c1cc(CN2CCOCC3(C2)CN(Cc2nccs2)CCO3)ccn1` (centres undefined), the “Percent Effect” value was -17.66%.
The same measure for `O=C(NCCCOCC1CCCO1)c1cccnc1N1CCCC1` (centres undefined): -6.483%; for `CC1CS(=O)(=O)CCN1Cc1ccccc1N(C)C` (centres undefined): -2.207%; for `Cc1n[nH]c(C)c1CN(C)C(C(=O)O)c1ccc2c(c1)OCO2` (centres undefined): 109.5%.
The same measure for `Cc1ccc(N2CCCC(NCc3ccc(Cl)o3)C2)nn1` (centres undefined): 93.48%.
The same measure for `COCCN1CCC(CNC(=O)C2(c3cc(C)cc(C)c3)CC2)CC1`: 106.5%.
`CC(C)(N)c1cn(C2CCN(C(=O)CCC3CCCCC3)CC2)nn1`: the “Percent Effect” value is recorded as -21.08%.
In the case of `Cc1cc(N2CCc3c(ncn3C)C2)nc(N)n1`, the “Percent Effect” value came to -0.5866%.
The value for `CC(C)Cc1cc(C(=O)N2CCCN(c3cccnn3)CC2)[nH]n1` was -1.538%; that for `CN(Cc1noc2c1CCCC2)C(=O)Cn1cnc2ccccc2c1=O` was 0.7727%.
The value for `CN(Cc1ccccc1)CC(C)(C)NC(=O)c1ccc(C(N)=O)cn1` was 12.65%.
The same measure for `O=C(c1ccc(-c2ccccc2)[nH]c1=O)N1CCCn2ncnc21`: 1.123%; for `CNS(=O)(=O)c1ccc(CNC(=O)NCC2CCCO2)cc1` (centres undefined): -4.659%.
For the compound `COc1ccc(C(=O)NS(=O)(=O)c2cccc(C#N)c2)cc1`, the “Percent Effect” value is given as 98.14%.
Take `O=S1(=O)COCCN1CCCOc1ccc(F)cc1`: the “Percent Effect” value is listed as 1.2%.
The same measure for `CC(C)n1nccc1NC(=O)NCCc1nc2ccc(F)cc2n1C`: -24.15%.
The same measure for `CN(C)C(=O)CN1C[C@@H]2CC[C@H](C1)N(Cc1ccccc1C#N)C2`: -40.35%; for `CS(=O)(=O)N1CCC2(CC1)CN(CC1CCOC1)c1ccccc12.O=C(O)C(F)(F)F` (centres undefined): 90.82%.
The value for `CNC(=O)c1cnc2n1CCN(Cc1cccnc1)C2.O=C(O)C(F)(F)F.O=C(O)C(F)(F)F.O=C(O)C(F)(F)F` was 0.3449%; that for `Cc1ccccc1N1CCN(C(=O)Cn2ccnc2)CC1=O` was -5.789%; that for `O=C(O)c1c(Cl)ncn1-c1cccc2ccccc12` was 101.1%.
Take `CCc1ncnc(N2CCOCC2CCO)c1F` (centres undefined): the “Percent Effect” value was found to be 97.7%.
`CC(=O)N(Cc1ccoc1)C1CCCCC1`: the “Percent Effect” value is 5.985%.
`O=C(NCC(O)c1cccc(F)c1)C1CCN(C2CCCCC2)CC1` (centres undefined): the “Percent Effect” value is recorded as -12.87%.
The value for `Cc1cc(C(=O)NCc2csc(N(C)C)n2)c2ccc(C)c(C)c2n1` was 2.506%.
The same measure for `CNC(=O)CCc1cccc(OC2CCCC2)c1`: 6.693%.
The same measure for `CN1CSC[C@H]1C(=O)N1CCC(Cc2ccccc2F)CC1`: -34.6%.
As for `CC(C)c1nc(C2CCCN2CCN2CCCCC2)no1` (centres undefined), the “Percent Effect” value amounted to 99.79%.
The same measure for `CC(C)(C)c1noc(OCC(=O)NCC(F)(F)F)n1`: 4.463%.
The value for `CC(C)c1nnc2n1CCN(c1nc3ccccc3o1)C2` was 11.04%; that for `Cc1ccc(CN2CCC3(CC2)OC(C(=O)N(C)C)c2ccccc23)o1.O=C(O)C(F)(F)F` (centres undefined) was 8.053%.
The same measure for `CC1c2ncc(Cn3cccn3)n2CCN1S(=O)(=O)C1CC1` (centres undefined): 92.87%; for `CNc1ncc(CN(C)Cc2cc(O)c3cc(C)cc(C)c3n2)cn1`: 2.553%; for `O=C(NCc1nc(C2CCCCC2)no1)C1CC(=O)N(C2CCCC2)C1` (centres undefined): -9.19%.
Regarding `COC[C@H]1CN(CC2CC2)C(=O)[C@@H]2CCN(Cc3ccoc3)CC[C@H]12.O=C(O)C(F)(F)F`, the “Percent Effect” value is listed as -27.64%.
The value for `CC(C)c1ncc2c(n1)CN(Cc1nc(-c3ccco3)no1)CC2` was 103.4%; that for `COc1cccc(CNCc2c(C(C)C)nn(C)c2N(C)C)c1OC` was -9.439%; that for `O=C(CNCCn1cccn1)NCC1(c2ccccc2)CCC1` was 123.8%.
The value for `CC(O)CNc1c(NCc2ccco2)c(=O)c1=O` (centres undefined) was 135.5%.
The same measure for `COc1cc(C)c(CNC(C)c2nc(C)cs2)cc1OC` (centres undefined): -0.3291%; for `Cc1cc(CNc2ccc3nc(C)sc3c2)no1`: 5.343%; for `OCc1cc2ccccc2nc1NC1CC=CC1`: -7.436%.
Turning to `NC(=O)CN1CCC(NC(=O)Nc2nccs2)CC1`, the “Percent Effect” value is listed as 9.96%.
The same measure for `CC(=O)N1CCCN(C(=O)NC(C)c2csc3ccccc23)CC1` (centres undefined): -8.175%; for `CCOC[C@@]12CCC[C@@H]1CN(C(=O)c1ccc(OC)cc1)C2`: 116.5%.
The same measure for `Cc1csc(Nc2nccnc2C2CCCN2CC(N)=O)n1` (centres undefined): 113.4%.
The value for `CN(C)c1ncc(-c2ccc(F)cc2)c(C2CNCCO2)n1.Cl` (centres undefined) was 112.1%; that for `CC(C)c1nc2c(n1C)CCN(CCCc1nc3ccccc3o1)C2` was -2.699%.
